# Experimental data published in PubChem BioAssay (NCI).
# This is part of a sample that, as a whole, favours compounds with a hit. Of some 83,000 tested, about 20% had one in any assay.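 Single-concentration screen, 48 h exposure, 96-well plates. Endpoint: percent growth. Below 10 = active.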 Values without a mark were called inactive. Calls of active or inactive are those of the source.
# Tests used:
# Assay in all cases: NCI-60 one-dose screen, 48 h (100 = growth as untreated, 0 = no growth, -100 = all killed)
# Conditions in all cases: 10 µM
# NCI-H23 lung = tested on: NCI-H23 lung
# NCI-H226 lung = tested on: NCI-H226 lung
# NCI-H460 lung = tested on: NCI-H460 lung
# HOP-92 NSCLC = tested on: HOP-92 NSCLC
# A549/ATCC NSCLC = tested on: A549/ATCC NSCLC
# 786-0 renal = tested on: 786-0 renal
# COLO 205 colon = tested on: COLO 205 colon
# NCI-H522 lung = tested on: NCI-H522 lung
Structure (SMILES),growth (NCI-H23 lung),growth (NCI-H226 lung),growth (NCI-H460 lung),growth (HOP-92 NSCLC),growth (A549/ATCC NSCLC),growth (786-0 renal),growth (COLO 205 colon),growth (NCI-H522 lung)
CCCCC(CC)CN=C(N)NC(N)=NCCCCCCN=C(N)NC(N)=NCC(CC)CCCC (configuration not stated),-80% (active),-63.1% (active),-71.3% (active),-53.9% (active),-87.1% (active),-31.2% (active),-79.8% (active),
Nc1nc(Cl)nc2c1ncn2C1O[C@H](CO)[C@@H](O)[C@@H]1F (some centres not stated),-9.12% (active),2.75% (active),3.27% (active),38.4%,23.4%,-34.1% (active),37.6%,
c1cncc(-c2csc(-c3c[nH]c4ccccc34)n2)c1,84.4%,84.1%,97%,,78.8%,103%,94.9%,
C[C@]12CCC3c4ccc(O)cc4C[C@@H](CCCCCCCCCS(=O)CCCC(F)(F)C(F)(F)F)C3C1CC[C@@H]2O (some centres not stated),84.8%,94.2%,67.7%,78%,67.9%,96.1%,93.7%,
CCCCCC(=O)O[C@]1(C(C)=O)CCC2C3CCC4=CC(=O)CC[C@]4(C)C3CC[C@@]21C (some centres not stated),22.1%,52.7%,15.2%,,27.9%,40.3%,13.3%,
CN1CCN(c2cc3c(cc2F)c(=O)c(C(=O)O)cn3-c2ccc(F)cc2)CC1,95.8%,100%,98.5%,118%,102%,97.6%,107%,
COc1cc2c3c(n(C4CCN(C)CC4)c(=O)c2cc1OC)-c1cc2c(cc1C3=O)OCO2,52.4%,60.8%,19.8%,,55%,55.4%,,8.85% (active)
CCOC(=O)c1sc2ncnc(Nc3ccc(NC(=O)Nc4ccc(Cl)cc4)cc3)c2c1C,52.2%,87.3%,41.1%,,54.5%,52.3%,,54.1%
COc1ccc(C(=O)CSc2nc(-c3cc(OC)ccc3OC)cc(-c3ccc(OC)cc3)c2C#N)cc1,91.6%,88.4%,127%,,78.6%,94.4%,98.8%,81.6%
O=S(=O)(NCCCNc1nccc(-c2cn(-c3ccccc3)nc2-c2ccc(Cl)c(O)c2)n1)c1ccccc1,78.5%,76.3%,46.3%,,37.3%,68%,69.4%,
CCn1c2ccc(O)cc2c2c(C)c3c[n+](C)ccc3c(C)c21,19.2%,26.1%,7.28% (active),,37.5%,13.7%,43.6%,-0.0478% (active)
C[C@@H](O)[C@H]1C(=O)N2C(C(=O)O)=C(SC3CN[C@H](C(=O)N(C)C)C3)[C@H](C)[C@H]12 (some centres not stated),97.2%,99.2%,102%,,96.6%,103%,113%,
Cc1c2cnccc2c(C)c2c1c1cc(O)ccc1n2C(C)C,0.21% (active),79.3%,-10% (active),,7.74% (active),5.57% (active),17.9%,-9.59% (active)
C[C@@H](O)[C@H]1C(=O)N2C(C(=O)O)=C(SCCN=CN)C[C@H]12,-1.59% (active),-34.7% (active),1.59% (active),-8.43% (active),-14.9% (active),8.8% (active),-25.8% (active),
COc1cc2c3c(n(C4CCNCC4)c(=O)c2cc1OC)-c1cc2c(cc1C3=O)OCO2,-59.4% (active),-43.8% (active),-66.2% (active),,-53.7% (active),-60% (active),-83% (active),-44.3% (active)
O=C(CCCCNC(=O)c1nc(-c2ccccc2)n(-c2ccccc2)n1)NO,87%,83.9%,78.1%,,84.2%,92%,84.9%,27.7%
COc1ccc2nc(Cl)c(Cn3nnc(Cc4ccccc4)n3)cc2c1,32.5%,39%,40%,,31.5%,47.5%,24.9%,38%
CCOC(=O)c1sc2ncnc(Nc3ccc4c(cnn4C(=O)Nc4ccc(C)c(Cl)c4)c3)c2c1C,91.4%,87.6%,114%,,72.7%,89.6%,110%,68.8%

Structure (SMILES),growth (NCI-H23 lung),growth (NCI-H226 lung),growth (NCI-H460 lung),growth (HOP-92 NSCLC),growth (A549/ATCC NSCLC),growth (786-0 renal),growth (COLO 205 colon),growth (NCI-H522 lung)
COc1cc2c3c(n([C@@H]4CCOC4)c(=O)c2cc1OC)-c1cc2c(cc1C3=O)OCO2,22.8%,24.2%,4.11% (active),,30.4%,7.24% (active),38.8%,17.5%
Cc1c2c[n+](C(C)C)ccc2c(C)c2c1[nH]c1ccccc12,6.42% (active),27.4%,4.39% (active),,20.4%,27.7%,-6.61% (active),2.71% (active)
Nc1ccccc1NC(=O)c1ccc(CCCC(=O)Nc2ccc(C3CC3N)cc2)cc1 (configuration not stated),37.2%,27.5%,40.4%,,34.8%,38.8%,-5.7% (active),-34.4% (active)
Cc1ccc(-n2c(C)nn3c(=O)c4c5c(sc4nc23)CN(C)CC5)cc1,97.4%,98.3%,109%,,73.7%,86.3%,103%,71.5%
c1cnc2[nH]cc(-c3nc(-c4ccsc4)cs3)c2c1,80.2%,74.4%,109%,,84.7%,107%,117%,79.4%
CCn1cc(CNc2ccc(C(=O)Nc3ccc4ccccc4c3)cc2)c(C)n1,52.9%,51%,62.9%,,63.4%,75.3%,69.2%,74.7%
COCCn1cc(-c2nc(-c3cccnc3)cs2)c2cc(F)ccc21,94%,91.5%,92.7%,,90.1%,90.8%,104%,70.6%
Clc1nc2ccccc2cc1Cn1nnc(Cc2ccccc2)n1,45.6%,58.2%,74.3%,,53.9%,72.9%,,42.1%
CCCCCCCCCCCCCCCCCC[n+]1ccc2c(C)c3c(c(C)c2c1)c1cc(O)ccc1n3CC,4.06% (active),58%,6.93% (active),,13.9%,5.53% (active),-46.6% (active),29.2%
CCNc1nc(C(F)(F)F)nc2c1sc(=S)n2-c1ccccc1,93.4%,88.5%,100%,,74.4%,101%,106%,70.4%
O=C(Nc1ccccc1)Nc1ncnc2c1ncn2-c1ccccc1,90.9%,59.1%,7.9% (active),,44.5%,12.1%,86.1%,74.4%
COc1ccc(-c2cc(-c3cc(OC)ccc3OC)nc(N)c2C#N)cc1,68.8%,63.7%,52.5%,,62.6%,66.2%,57.1%,23.6%
COc1cc2c3c(n([C@H]4CCOC4)c(=O)c2cc1OC)-c1cc2c(cc1C3=O)OCO2,17.4%,20.8%,3.66% (active),,32.5%,10.6%,35.8%,15.8%
Cc1ccccc1N1C(=O)c2cc(S(N)(=O)=O)c(Cl)cc2NC1C (configuration not stated),101%,112%,111%,,100%,99.6%,118%,
CN1C(C(=O)Nc2ccccn2)=C(O)c2sc(Cl)cc2S1(=O)=O,99.6%,106%,99.9%,,99.9%,104%,105%,
CCOC(=O)CSc1nc(-c2cc(OC)ccc2OC)cc(-c2ccc(OC)cc2)c1C#N,87%,86.4%,66.6%,,61.6%,71.9%,101%,55.8%
Fc1ccc2[nH]cc(-c3nc(-c4ccsc4)cs3)c2c1,83.6%,78.5%,121%,,80%,109%,101%,79.2%
O=c1[nH]c(=O)n(C2C[C@H](O)[C@@H](CO)O2)cc1C(F)(F)F (some centres not stated),98.1%,107%,113%,,102%,101%,113%,
